Growth data for 40 compounds are collected here from PubChem BioAssay (NCI).

SMILES strings stand for the structures. About 83,000 compounds went through this panel and 20% of them were active in at least one assay; those are over-represented in the sample as a whole.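 Values shown are percent growth following 48 h exposure of cells in 96-well plates to a single concentration of compound; below 10 was considered active.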 A number with no mark means an inactive call. Activity calls are given as the source filed them.

For the experiment, the system named is T-47D breast. The experiment can be described thus: NCI-60 one-dose screen, 48 h (100 = growth as untreated, 0 = no growth, -100 = all killed). To be noted: 10 µM. How it is done: Growth inhibition of the T-47D human tumor cell line is measured as a screen for anti-cancer activity. Cells are grown in 96 well plates and exposed to the test compound for 48 hours. Compounds are tested at a single concentration, which is 10^-5 M for most compounds. The reported endpoint is percent growth (GI% or GIPRCNT), where numbers from 0 - 100% represent growth inhibition, and numbers from -100% - 0 represent cell death. For example, a value of 40 represents 60% growth inhibition. A value of 0 means no net growth occurred over the course of the experiment. A value of -40 indicates 40% of cells at the beginning of the experiment died by the end of the experiment. A value of -100 means all cells are dead at the end of the experiment.
NCI-60 Human Tumor Cell Lines Screen was performed using the standard one-dose NCI protocol, which is described in more detail at https://dtp.cancer.gov/discovery_development/nci-60/default.htm.
Compounds with GIPRCNT values below 10 were considered active. Activity score was based on GIPRCNT using the following formula: […]
Score is 0 for GIPRCNT values of 100 or above, 50 for GIPRCNT values of 0, and 100 for GIPRCNT values of -100.
Turning to `N#C[Se]CC(=O)Nc1cccc(C(F)(F)F)c1`, the growth was 51%.
For `CCOC(=O)C1=C(Nc2ccccc2)C(=O)OC12C(=O)Nc1ccccc12` (stereo not given), the growth was 110%.
As for `O=C(/C=C/c1ccccc1)c1nc2ccccc2n1Cc1ccc(F)cc1`, the figure is -15.9% (active); as for `COCCOCCOCCOc1ccc(-n2cc(-c3ccc(O[C@H]4O[C@@H]5OC6(C)CC[C@H]7[C@H](C)CC[C@@H]([C@H]4C)[C@@]57OO6)cc3)nn2)cc1`, 17.3%.
As for `COCCOCCOCCOc1ccc(-n2cc(CCCN(CCNc3ccnc4cc(Cl)ccc34)C(=O)CCC(=O)O[C@@H]3O[C@@H]4OC5(C)CC[C@H]6[C@H](C)CC[C@@H]([C@H]3C)[C@@]46OO5)nn2)cc1`, the figure is 20.6%; as for `O=C(/C=C/c1ccc(Cl)cc1)c1nc2ccccc2n1Cc1ccc(Br)cc1`, 28%; as for `C#CCCCN(CCNc1ccnc2cc(Cl)ccc12)C(=O)CCC(=O)O[C@@H]1O[C@@H]2OC3(C)CC[C@H]4[C@H](C)CC[C@@H]([C@H]1C)[C@@]24OO3`, 27.9%.
With `CC[C@]12C=CCN3CC[C@@]4(c5ccc(OC)cc5N(C)[C@H]4[C@@](O)(C(=O)OC)[C@@H]1OC(=O)CCCC[P+](C1CCCCC1)(C1CCCCC1)C1CCCCC1)[C@@H]32`, the growth is 3.83% (active).
Take `C[C@H]1[C@H](OC(=O)CCC(=O)N(CCCc2cn(-c3ccc(CN4CCOCC4)cc3)nn2)CCNc2ccnc3cc(Cl)ccc23)O[C@@H]2OC3(C)CC[C@H]4[C@H](C)CC[C@@H]1[C@@]24OO3`: the growth is 25.4%.
Regarding `CC1=C(CCC=NNC(N)=O)C2=C(C)C3(CC3)[C@@](C)(O)C(=O)C2=C1`, the growth was -38.1% (active).
As for `COc1cc(OC)c(/C=C/C(=O)c2nc3ccccc3n2Cc2ccc(F)cc2)c(OC)c1`, the figure is 61.8%; as for `Cc1ccc2[nH]c(=S)n(-c3ccc(F)cc3)c(=O)c2c1`, 93.5%; as for `COP(=O)(CC(F)(F)C(F)(F)F)OC`, 13.2%.
As for `O=C(/C=C/c1ccco1)c1nc2ccccc2n1Cc1ccc(F)cc1`, the figure is 18%; as for `O=C(/C=C/c1ccc(Cl)cc1Cl)c1nc2ccccc2n1Cc1ccc(F)cc1`, 27.2%; as for `O=C(/C=C/c1ccc(Br)cc1)c1nc2ccccc2n1Cc1ccc(Br)cc1`, 1.99% (active).
For the compound `COC(=O)CCn1c(-c2ccc(-n3cc(-c4ccc(O[C@H]5O[C@@H]6OC7(C)CC[C@H]8[C@H](C)CC[C@@H]([C@H]5C)[C@@]68OO7)cc4)nn3)cc2)nc2ccccc21`, the growth is 14.9%.
For `C[C@H]1[C@H](OC(=O)CCC(=O)Nc2cnccn2)O[C@@H]2OC3(C)CC[C@H]4[C@H](C)CC[C@@H]1[C@@]24OO3` the value was 22.1%; for `CC1=C(CCC=O)C2=C(C)C3(CC3)[C@@](C)(O)C(=O)C2=C1`, -41.3% (active); for `CC1=C2C(=C[C@@](C)(COP(=O)(Oc3ccccc3)Oc3ccccc3)[C@@H]2O)C(=O)[C@@](C)(O)C12CC2`, -47.8% (active).
As for `COc1cc2cc(C(=O)N3C[C@@H](CCl)c4c3cc(OC(=O)N3CCN(C)[C@@H]5CSSC[C@@H]53)c3ccccc43)[nH]c2c(OC)c1OC`, the figure is -5.73% (active); as for `CC(=C\C(=O)Oc1ccc2c3c1OC1C(O)CCC4(O)C(C2)N(CC2CCC2)CCC314)/C=C1\CCCc2ccccc21` (stereo not given), 24.4%; as for `C[C@H]1[C@@H](Oc2ccc(-c3cn(-c4ccnc5cc(Cl)ccc45)nn3)cc2)O[C@@H]2OC3(C)CC[C@H]4[C@H](C)CC[C@@H]1[C@@]24OO3`, 25.6%.
On to `CCC[Se]C(=O)c1ccc(C(=O)[Se]CCC)s1`, for which the growth is 30%.
For `O=C(/C=C/c1ccc(F)cc1)c1nc2ccccc2n1Cc1ccc(F)cc1` the value was 16.6%.
For `COc1cc(OC)c(S(=O)(=O)N(CCCl)CCCl)cc1C(=O)/C=C/c1cc(OC)c(OC)c(OC)c1` the value was 21%; for `O=C(/C=C/c1ccccc1)c1nc2ccccc2n1Cc1ccc(Br)cc1`, -31.3% (active).
Take `CC1=C(C=O)C2=C(C)C3(CC3)[C@@](C)(O)C(=O)C2=C1`: the growth is 13.5%.
For `COc1ccc2cc([C@H](C)C(=O)[Se]CCC#N)ccc2c1` the value was 12%.
`COC(=O)c1ccc(-n2cc(CCCN(CCNc3ccnc4cc(Cl)ccc34)C(=O)CCC(=O)O[C@@H]3O[C@@H]4OC5(C)CC[C@H]6[C@H](C)CC[C@@H]([C@H]3C)[C@@]46OO5)nn2)cc1`: the growth was 37.6%.
For `CC(=O)Oc1ccccc1C(=O)[Se]C(=NC(C)C)NC(C)C` the value was -45.6% (active).
For `O=C(/C=C/c1ccccc1Cl)c1nc2ccccc2n1Cc1ccc(F)cc1` the value was -66.9% (active); for `CN(C)CCc1cn(C2CCC2)c2cccc(O)c12`, 69.9%.
For `CC12CCC3(CCC(=O)NCCCNc4ccnc5cc(Cl)ccc45)[C@@](C)(OO[C@]3(C)O1)O2` the value was 36.9%; for `C=CC[Se]C(=O)c1ccc(C(=O)[Se]CC=C)s1`, -40.4% (active); for `C[C@H]1[C@H](OC(=O)CCC(=O)N(CCCc2cn(-c3ccc(C#N)cc3)nn2)CCNc2ccnc3cc(Cl)ccc23)O[C@@H]2OC3(C)CC[C@H]4[C@H](C)CC[C@@H]1[C@@]24OO3`, 32.1%.
On to `COc1cc2cc(C(=O)N3C[C@@H](CCl)c4c3cc(OC(=O)N3CCN(C(=O)CCC(=O)N5CCN(C)CC5)[C@@H]5CSSC[C@@H]53)c3ccccc43)[nH]c2c(OC)c1OC`, for which the growth is 1.49% (active).
As for `C#CC[Se]C(=O)c1ccc(C(=O)[Se]CC#C)s1`, the growth is 88.8%.
For `COc1ccc(OC)c(/C=C/C(=O)c2nc3ccccc3n2Cc2ccc(F)cc2)c1` the value was 10.5%; for `C#CC[Se]C(=O)c1ccc2n[se]nc2c1`, 62.9%.
